{"source": "PubChem BioAssay", "key": {"[1]": {"biological_target": "Beta-2 adrenergic receptor (Homo sapiens) (UniProt P07550)", "sequence (P07550 whole entry, looked up)": "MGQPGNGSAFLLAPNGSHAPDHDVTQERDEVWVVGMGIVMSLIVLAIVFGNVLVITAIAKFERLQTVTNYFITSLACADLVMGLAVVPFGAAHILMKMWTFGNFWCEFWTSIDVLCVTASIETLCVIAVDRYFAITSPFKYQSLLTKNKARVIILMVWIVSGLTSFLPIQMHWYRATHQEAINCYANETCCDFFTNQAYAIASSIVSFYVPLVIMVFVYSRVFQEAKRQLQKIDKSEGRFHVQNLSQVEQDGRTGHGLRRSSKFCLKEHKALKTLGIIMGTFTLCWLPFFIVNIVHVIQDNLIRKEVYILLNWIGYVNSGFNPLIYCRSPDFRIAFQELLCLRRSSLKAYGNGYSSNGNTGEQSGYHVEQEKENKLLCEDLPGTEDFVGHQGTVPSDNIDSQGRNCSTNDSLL", "experiment": "agonist-induced loss of surface beta2AR – cell-based, FAP fluorogen, flow cytometry, validation set, pilot screen (AID 504459);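 further: agonist-driven loss of surface beta2AR via internalization measured by FAP dye flow cytometry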", "conditions": "Am2.2-beta2AR cells, at 10 µM, hits give high values"}, "[2]": {"experiment": "TOR pathway reporter MEP2-GFP, retest of hits – S. cerevisiae, flow cytometry GFP, cherry picks, confirmation (AID 2272;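 active means GFP response above 150% of the DMSO control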;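 further: ratio of well signal to plate DMSO mean so 100% equals DMSO level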)", "conditions": "S. cerevisiae MEP2-GFP strain, 3 h, at 10 µM, hits give high values"}, "[3]": {"experiment": "yeast AGP1-GFP fluorescence change, single-dose – cell-based, flow cytometry, S. cerevisiae, cherry picks, confirmation (AID 2273;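 active means GFP response above 150% of the DMSO level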;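 further: median GFP channel fluorescence over the whole cell population gate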)", "conditions": "S. cerevisiae AGP1-GFP strain, 3 h, at 10 µM"}}, "note": "A number with no mark means an inactive call.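 How the source made its calls, unless noted: active means percent response above 42, roughly 3 SD of non-fluorescent test compounds; inactive means the rest.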", "data": [{"smiles": "CCC(COC(=O)c1cc(OC)c(OC)c(OC)c1)(c1ccccc1)N(C)C", "note": "(configuration not stated)", "values": [{"measurement": "response", "setting": "[1]", "value": -24.8, "unit": "%"}]}, {"smiles": "O=C1CSC2N1CCNC21CCCCC1", "note": "(configuration not stated)", "values": [{"measurement": "response", "setting": "[1]", "value": 2.41, "unit": "%"}]}, {"smiles": "CC12CN3CC(c4ccccc4)(CN(C1)C31CCCCC1)C2=O", "values": [{"measurement": "response", "setting": "[1]", "value": 15.3, "unit": "%"}]}, {"smiles": "CC(=O)Nc1cc([As](=O)(O)O)ccc1O", "values": [{"measurement": "response", "setting": "[1]", "value": -23.7, "unit": "%"}]}, {"smiles": "Clc1ccc(COC(Cn2ccnc2)c2ccc(Cl)cc2Cl)c(Cl)c1", "note": "(configuration not stated)", "values": [{"measurement": "response", "setting": "[1]", "value": -12.4, "unit": "%"}]}, {"smiles": "CC/C(=C\\C=C\\[C@@H]1C=C[C@@H]2CCC[C@H]2[C@@H]1C(=O)c1ccc[nH]1)[C@@H]1O[C@@H]([C@@H](C)C(=O)O)CC[C@@H]1C", "values": [{"measurement": "response", "setting": "[1]", "value": 9.7, "unit": "%"}]}, {"smiles": "O=C1/C(=C\\c2ccc(Cl)c(Cl)c2)N2CCC1CC2", "values": [{"measurement": "GFP response vs DMSO", "setting": "[2]", "value": 92.6, "unit": "%"}, {"measurement": "GFP response, % of DMSO", "setting": "[3]", "value": 95.5, "unit": "%"}]}, {"smiles": "CCN(CC)c1ccc(C=C2C(=O)NC(=S)NC2=O)cc1", "values": [{"measurement": "GFP response vs DMSO", "setting": "[2]", "value": 95.2, "unit": "%"}, {"measurement": "GFP response, % of DMSO", "setting": "[3]", "value": 100, "unit": "%"}]}, {"smiles": "CCC(C)N1C(=O)/C(=C\\c2cnc(N(C)C)nc2)C(=O)NC1=S", "note": "(configuration not stated)", "values": [{"measurement": "GFP response vs DMSO", "setting": "[2]", "value": 104, "unit": "%"}, {"measurement": "GFP response, % of DMSO", "setting": "[3]", "value": 97.2, "unit": "%"}]}, {"smiles": "NCCc1ccc(O)cc1", "values": [{"measurement": "response", "setting": "[1]", "value": -14.8, "unit": "%"}]}, {"smiles": "NCC(O)c1ccc(O)cc1", "note": "(configuration not stated)", "values": [{"measurement": "response", "setting": "[1]", "value": 8.68, "unit": "%"}]}, {"smiles": "O=C1NC(=S)N(c2ccccc2)C(=O)/C1=C/c1ccco1", "values": [{"measurement": "GFP response vs DMSO", "setting": "[2]", "value": 122, "unit": "%"}, {"measurement": "GFP response, % of DMSO", "setting": "[3]", "value": 103, "unit": "%"}]}, {"smiles": "CC12CCC3C(CC=C4CC5(CCC43C)OCCO5)C1CCC2=O", "note": "(configuration not stated)", "values": [{"measurement": "response", "setting": "[1]", "value": 0.6, "unit": "%"}]}]}
